Screens from PubChem.
In the library only some 6.3% were active in any assay of this set; here they are far more common.
tim10-1 inh: tim10-1 yeast growth inhibition | S. cerevisiae tim10-1 ts strain growth, BacTiter-Glo, 24 h | inhibition, % at 20 µM | 2.2% of 330,000 active | AID 463190;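 active means inhibition of at least 40%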;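 further: mutant grown at 25 °C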
Mdm2-MdmX inh: human Mdm2/MdmX binding inhibition; O15151+Q00987; SaOS-2 split-luciferase Mdm2/MdmX complementation, luminescence; inhibition, % at 8 µM; 3% of 330,000 active; AID 485346;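 active means inhibition of at least 50% at 8 µM in the primary screen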
Target sequence (O15151 whole entry, looked up): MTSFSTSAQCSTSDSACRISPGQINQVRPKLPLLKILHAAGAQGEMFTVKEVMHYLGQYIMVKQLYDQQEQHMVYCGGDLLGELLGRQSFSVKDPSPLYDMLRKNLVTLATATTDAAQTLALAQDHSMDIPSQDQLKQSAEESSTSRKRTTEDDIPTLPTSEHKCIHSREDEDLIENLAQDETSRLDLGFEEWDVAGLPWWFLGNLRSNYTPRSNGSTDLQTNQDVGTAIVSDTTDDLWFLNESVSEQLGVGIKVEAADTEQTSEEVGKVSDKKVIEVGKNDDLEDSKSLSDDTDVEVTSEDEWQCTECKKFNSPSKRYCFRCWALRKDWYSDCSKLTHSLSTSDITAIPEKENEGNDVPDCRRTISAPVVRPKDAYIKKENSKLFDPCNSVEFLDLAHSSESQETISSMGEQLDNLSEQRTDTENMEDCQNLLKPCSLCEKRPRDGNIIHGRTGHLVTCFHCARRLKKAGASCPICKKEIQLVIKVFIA
Target sequence (Q00987 whole entry, looked up): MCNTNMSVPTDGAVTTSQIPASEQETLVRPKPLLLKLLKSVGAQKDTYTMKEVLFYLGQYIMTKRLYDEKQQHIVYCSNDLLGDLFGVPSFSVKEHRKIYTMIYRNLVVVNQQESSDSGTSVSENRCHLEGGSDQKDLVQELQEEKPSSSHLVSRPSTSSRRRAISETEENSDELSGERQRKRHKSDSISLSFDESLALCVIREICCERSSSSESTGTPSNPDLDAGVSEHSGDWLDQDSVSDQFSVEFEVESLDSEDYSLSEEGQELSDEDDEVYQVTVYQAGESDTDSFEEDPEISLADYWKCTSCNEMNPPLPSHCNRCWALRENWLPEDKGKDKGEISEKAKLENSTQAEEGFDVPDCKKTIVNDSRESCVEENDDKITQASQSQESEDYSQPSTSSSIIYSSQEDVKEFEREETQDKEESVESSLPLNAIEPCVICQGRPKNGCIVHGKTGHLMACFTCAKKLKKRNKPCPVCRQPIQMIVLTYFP
tim23-1 inh: tim23-1 yeast growth inhibition; S. cerevisiae tim23-1 growth, BacTiter-Glo luminescence, 24 h; inhibition, % at 20 µM; 1.3% of 330,000 active;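 active means growth inhibition of the mutant yeast at or above 50%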;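 further: temperature-sensitive mutant grown at 25 °C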
MPTP block: permeability transition pore inhibition | inhibition, % at 10 µM | isolated mouse mitochondria, Ca2+ swelling absorbance, 30 min | 1.4% of 360,000 active;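 active means inhibition of 50% or more, scaled per plate between neutral and stimulator controls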
TIM10 inh: TIM10 yeast growth inhibition; S. cerevisiae TIM10 strain growth, BacTiter-Glo luminescence, 24 h; inhibition, % at 10 µM; 1.4% of 330,000 active; AID 463195;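 active means inhibition of 40% or more at the single tested concentration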;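 further: wild-type TIM10 isogenic control strain grown at permissive 25 °C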
Mdm2 MdmX conf: human Mdm2/MdmX binding inhibition, confirmed | AID 489028 | shares compounds with Mdm2-MdmX inh | inhibition, % at 8 µM | luminescent assay | 55% of 10,000 active; in the data active means inhibition above about 40%
Full FLuc ctr: counter-screen for Mdm2/MdmX inhibitors: full-length luciferase; inhibition, % at 8 µM; shares compounds with Mdm2-MdmX inh; SaOS-2 full-length luciferase counterscreen, luminescence; AID 504607; 77% of 6,200 active;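 active means mean inhibition at 8 µM reaching about 37%, which flags the compound as non-specific, limit read from the data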;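 further: p53-null SaOS-2 cells with luciferase driven by a doxycycline-inducible promoter; compound on cells about two nights before reading with doxycycline added after day one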
Hits are given with their value; . = inactive; / = no result given; ! = not confirmed by another sample.

SMILES	tim10-1 inh	Mdm2-MdmX inh	tim23-1 inh	MPTP block	TIM10 inh	Mdm2 MdmX conf	others
CCOC(=O)C1CCCN(C(=O)c2ccc(SC(F)(F)F)cc2)CC1 (centres undefined)	/	/	/	.	/	/
CCCCN1C[C@H](CSC)[C@@H](CC(=O)Nc2ccc(Br)cc2)C1=O	/	/	/	.	/	/
CNC[C@H](Cc1ccccc1)NC[C@@H](Cc1cccc2ccccc12)NCCc1ccc(C)cc1	.	100	.	.	.	86	Full FLuc ctr=51
COC(=O)c1csc(-c2ccc(CO)o2)n1	/	/	/	.	/	/
O=C(CCN1C(=O)/C(=C\c2ccccc2)SC1=S)N1CCOCC1	.	.	.	.	.	/
Cc1c(C(=O)Nc2cccc(Cl)c2)oc2ccc(S(=O)(=O)N3CCC4(CC3)OCCO4)cc12	.	61	.	.	.	67	Full FLuc ctr=.
O=C1[C@H]2[C@@H](c3ccc(F)cc3)N3C(=O)N(c4cccc(F)c4)C(=O)[C@@]3(Cc3ccccc3)[C@H]2C(=O)N1C1CCCCC1	.	.	.	.	.	/
CNC(=O)c1c(O)c2cccc3c2n(c1=O)CC3	.	75	.	.	.	54	Full FLuc ctr=.
NC(=O)CC(NC(=O)Cc1ccc(Br)cc1)c1ccc(NC2CCN(Cc3ccccc3)CC2)c([N+](=O)[O-])c1 (centres undefined)	.	.	.	.	.	/
CCn1c(SCc2c(Cl)cccc2Cl)nc2nc3c(cc2c1=O)CCCC3	.	64	.	.	.	63	Full FLuc ctr=.
S=c1[nH]nc(CSc2nc3ccccc3s2)n1Cc1ccccc1	.	.	.	.	.	/
CCCCNC(=O)C1(C)CCN1Cc1ccc(C#N)cc1 (centres undefined)	/	/	/	.	/	/
COc1ccccc1-n1c(-c2ccccc2)c[n+]2c1CCc1ccccc1-2	.	61	.	.	.	48!	Full FLuc ctr=52!
Cc1cc(C)nc(NC(=NCCc2c[nH]c3ccccc23)NC(=O)C(C)(C)C)n1	.	52.0	.	.	.	.
COCCn1c(C)cc(O)c(C(=O)Nc2cccc(Cl)c2)c1=O	.	65	.	.	.	52	Full FLuc ctr=42
COc1ccc(S(=O)(=O)NCc2ccccn2)cc1NC(=O)c1ccccc1C	.	52	.	.	.	71	Full FLuc ctr=63
CC(CC(=O)c1cccs1)CC(=O)c1cccs1	.	.	.	.	.	/
COc1ccc(-c2nn(-c3ccccc3)cc2/C=N/NC(=O)c2ccc(Br)o2)cc1	.	68	.	.	.	.
COc1ccc(O)c(/C=N/Nc2nc(Nc3ccccc3)nc(-n3nc(C)cc3C)n2)c1	.	75	.	.	.	44	Full FLuc ctr=84
COc1ccc(C)c2sc(N(CCN(C)C)C(=O)/C=C/c3cccs3)nc12	.	64.9	.	.	.	.
CCCN1CCN(CCCNC(=O)c2cc3c(s2)-c2c(C)cccc2OC3)CC1	.	62	.	.	.	.
Cc1cc(C(=O)N2CCC2(C)C(=O)NS(=O)(=O)c2cccc(Cl)c2)nn1C (centres undefined)	/	/	/	.	/	/
CCc1ccc(C(=O)NCc2ccc(Cl)cc2)cc1	.	.	.	.	.	/
Cc1ccc(C2=NN(C(=O)CCl)C(c3cccs3)C2)o1 (centres undefined)	.	100.2	.	.	.	100.0	Full FLuc ctr=50.8
CC(C)Cn1c(=O)c(C(=O)Nc2ccccc2S(N)(=O)=O)c(O)c2ccccc21	.	63	.	.	.	60	Full FLuc ctr=.
SMILES	tim10-1 inh	Mdm2-MdmX inh	tim23-1 inh	MPTP block	TIM10 inh	Mdm2 MdmX conf	others
Cc1cc(C)c2c(SC(C)C)nc(N)nc2n1	.	.	.	.	.	/
CS(=O)(=O)Nc1cccc(NC(=O)c2cccc3c(-c4ccc(F)c(F)c4)coc23)c1	/	/	/	.	/	/
Cc1[nH]c2ccccc2c1C(c1ccccn1)N1CCCC1 (centres undefined)	.	.	.	.	.	/
Cc1cc(C)c2nc(NNC(=O)c3cc(-c4cccs4)nc4ccccc34)sc2c1	.	77	.	.	.	68	Full FLuc ctr=57
N=c1c(S(=O)(=O)c2ccc(Cl)cc2)cc2c(=O)n3ccccc3nc2n1Cc1cccnc1	.	.	.	.	.	/
CC1CCCC(NC(=O)CCN2C(=O)COc3ccccc32)C1C (centres undefined)	/	/	/	.	/	/
CC1CCN(CC(=O)Nc2ccc(S(=O)(=O)N3CCC(C)CC3)cc2)CC1	.	.	.	.	.	/
